# Results as given in the supplement of paper PMC6555819.
# Experiments:
# Experiment in all cases: PBM binding z-score (relative to random genomic background probes); higher = stronger binding; sequences stand for … in GC…GCGATTGACAGCGTAGAATGAAGG
# [1] = test system: RARb homodimer (NR concentration 270 nM)
# In short: (§1)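 Binding buffer was PBS pH 7.4 with 2% milk, 0.02% Triton X-100, 1 mM DTT, 0.2 mg/mL BSA and 0.4 mg/ml salmon testes DNA. In it, ligand-free nuclear receptor dimers were incubated 1 h on custom Agilent 4×180K protein-binding microarrays carrying double-stranded probes. Antibodies against each partner (one per run) detected binding, and z-scores were calculated against random background probes after regression normalization of scanned fluorescence.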
# [2] = test system: RARg:RXRa (NR concentration 270 nM, RXRa partner concentration 90 nM)
# In short: as §1
# [3] = test system: RARg homodimer (NR concentration 270 nM)
# In short: as §1
# [4] = test system: RXRa DBDmut IVT, anti-RXR (DBD mutation: RXRa K156A/R161A, NR concentration 90 nM)
# In short: as §1
# [5] = test system: RXRa homodimer (NR concentration 180 nM)
# In short: as §1
# [6] = test system: THRa:RXRa (NR concentration 90 nM, RXRa partner concentration 90 nM)
# In short: as §1
# [7] = test system: THRa homodimer (NR concentration 90 nM)
# In short: as §1
# [8] = test system: VDR homodimer (NR concentration 270 nM)
# In short: as §1
Sequence,PBM binding z-score [1],PBM binding z-score [2],PBM binding z-score [3],PBM binding z-score [4],PBM binding z-score [5],PBM binding z-score [6],PBM binding z-score [7],PBM binding z-score [8]
CTTGCTAGGTCAATGGTCAGCTAAAGCAGCTCGC,2.82,3.48,4.68,1.61,2.34,2.13,0.43,-0.158
CGTCCCAGGTCAAAGGTCAGTGAAGAGATGACGG,5.2,7.98,7.02,2.62,9.93,4.99,2.8,2.7
CCAGACAGGTGAGAACGTAACTCAGCCTCGATTA,0.118,0.404,0.33,0.242,0.378,-0.0328,0.361,0.202
CGTCCAAGGTCATAGGAGGTCAGGGAAGACAGAT,5.2,6.79,7.15,3.89,6.99,5.41,3.54,4.28
AGAATGAGGTTAAGATCAGGGAGACAGAATACAT,1.15,1.94,1.5,1.06,2.49,2.55,0.979,0.818
ATAGGTAGGTTAAGGGTCATTCAGGTTGGTTCGC,4.42,5.12,3.74,2,6.15,3.71,2.58,4.7
ATCGAAAGGTCGAAGGTGAGGATACCCACCCGAA,2.56,4.41,3.84,0.413,5.16,3.1,1.1,0.293
AGAATGAGGTTTAGATCAGGGAAACAGAATACAT,-0.22,-0.0854,0.196,-0.146,-0.129,0.678,-0.242,0.0888
ACTCGGAGGAAAAAGGTCAGAGCTACGCCAGTGA,4.12,4.09,3.97,-0.291,3.67,2.24,-0.145,0.161
ACAGACAGGTGATGAAGATAACTCAGGCTATCAT,0.036,0.0914,0.567,-0.415,0.164,0.061,-0.111,-0.302
ATACCAAGGTGATCGTGAGGTCTTTGATACTAAC,0.992,0.797,0.392,0.0771,0.435,2.38,1.65,0.438
CTCGAAAGGTCGGTTGAGGTGTGTATACGGATAA,1.73,2.34,2.27,0.858,1.74,3.69,-0.0744,0.415
AGAATGAGATTATTAAGATCAGGGAATTGCGGTC,-0.433,-0.202,0.0706,-0.35,-0.434,-0.315,-0.66,-0.308
CCTTACGGGCCAAGGTTATAGCACGGGTGGTACG,0.655,0.306,0.628,-1.14,0.273,0.713,0.104,0.207
TCTATTAGTTGAAGGGCACCCGACGAGTCCGTTT,1.26,0.402,0.483,1.77,0.846,0.413,0.444,1.93
AGAATGAGGTTACCAACGATCAGGGAAACGCTTG,0.885,1.97,1.6,1.08,2.45,2.75,0.794,0.331
CCTAGCAGGCCAGGGTCATTCAAGCATTTCGCTT,2.54,2.93,1.89,1.62,3.35,2.93,0.719,2.77

Sequence,PBM binding z-score [1],PBM binding z-score [2],PBM binding z-score [3],PBM binding z-score [4],PBM binding z-score [5],PBM binding z-score [6],PBM binding z-score [7],PBM binding z-score [8]
TCTTGTAGATCACAGGTTAAGAAAGCCGAAGCCT,0.0208,0.222,0.135,0.557,0.811,0.341,-0.442,-0.219
CCTAGTAGTTGACCATAAGGGCAACCGAAGCTCG,2.08,1.13,0.854,-0.02,0.613,1.81,1.16,0.728
CTCGAAAGGTCGTGCTCATGTGAGTATACCAAAC,2.68,4.43,3.69,2.15,5.19,2.45,0.174,0.995
CGTCCAAGGTCACAGGTCAGTGAAGAGATGACGG,5.03,6.75,7.51,3.42,7.67,4.36,3.28,2.75
CGAACTAGGTCATTGACAGGACAGTAAATAGTAA,2.73,4.76,4.54,2.6,2.84,2.74,0.723,1.03
CAAACTAGGTCACAGAGGTCTAAGTCCGTGCGTA,3.5,4.44,4.87,1.85,3.76,3.54,1.82,1.87
AATACAGGGTCATCGTAGGCCTGAGTACGCACAG,3.36,5.59,4.89,3.34,6.77,4.2,1.25,3.73
GTATATAGGTAATACAAGGTGAAAGTCCGATTGT,1.06,0.647,0.697,0.401,0.751,4.18,1.48,0.367
CATAAAGGGTCAGCTAGGCCAGAGTAGGGACGGC,4.09,5.41,6.23,1.52,4.42,2.65,0.204,0.783
GGAACGAGGGCATTCGAGTTGCTAGCATGGCGAT,0.541,0.857,1.12,2.88,0.425,2.25,-0.87,2.87
ACTTACGGGTCAATGAGGTTATAGCACGCGTATA,3.59,5.05,4.75,2.58,6.03,4.16,1.57,3.35
CACACTAGGTCACCGGAAGGTCAAAGTCCGCATG,5.83,8.21,7.39,2.24,6.53,4.79,3.54,3.61
CTCGAAAGGTCGTGATCAGGTGAGTATACCAAAC,2.66,4.85,3.85,1.9,4.72,4.04,0.717,0.668
TCGAGTAGGTTAGTCGGGGCATCCAGCCAACATA,0.213,0.0156,-0.131,-0.109,0.28,1.05,-0.433,-0.177
ATCTCTAGGTAAAAGTTCAATGAATCCCGAGGAT,3,2.3,2.41,1.29,2.4,1.71,0.132,2.73
CCTTACGGGTCACTGAGAGGTTATAGCATTTGGA,3.75,6.72,4.64,1.75,5.62,3.46,0.613,1.78
AGAACGAGGGGACGCTGAGTTGATAGCAGAGTAG,0.0721,0.0507,0.265,0.401,-0.0794,0.202,-0.233,1.16
